The structures appear in SMILES notation. In all, about 68,000 compounds went through this assay and about 2,700 (4%) showed an effect of 50% or more. The list comes from a sample in which strong results are over-represented; it also holds similar structures and randomly drawn compounds.

In the assay the test system is Plasmodium berghei. Nature of the assay: Screen against P. berghei liver stage (PbLuc), transformed with Luciferase, at 2uM. Format: functional, HepG2. The conditions noted are these: tested at 2 uM.
Regarding `O=C(CCc1ccccc1)NCC1CCN(Cc2ccsc2)CC1`, the INHIBITION is listed as 13.22%.
On to `O=C1NCCCC12CCN(c1nc3c(c(C(F)(F)F)n1)CCCC3)C2` (stereo not drawn), for which the INHIBITION was found to be 1.42%.
With `CC1c2ncc(COCC3CC3)n2CCN1C(=O)c1ccnn1C` (stereo not drawn), the INHIBITION is given as 21.67%.
As to `CC(C)c1nccn1C(C)C(=O)NC1CCOCC1` (stereo not drawn), the INHIBITION is 1.1%.
Next, `COC(=O)C(C)NC(=O)CSCc1nc(O)c2cc(C(C)C)sc2n1` (stereo not drawn): 52.08%.
Next, `NC(=O)CC1CCCN(c2cncc(OCc3ccccc3)n2)C1` (stereo not drawn): 31.78%.
With `Cc1csc2ncc(-c3ccnc(N4CCC[C@H](C(N)=O)C4)n3)c(=O)n12` the figure was 43.16%.
Turning to `CCN1CC2(CC1=O)CN(Cc1ccco1)CCN(C(=O)C(C)C)C2` (stereo not drawn), the INHIBITION was -47.39%.
With `CCCn1ccc2cc(NC(=O)NCCn3cnnc3CC)ccc21` the figure was 12.58%; with `CC(=O)N1CCN(C(=O)CN2CCc3c(ncn3C3CC3)C2)CC1`, 37.52%; with `CCC1=N[C@@]2(CC[C@@H]3CN(CC4CC4)C[C@@H]32)C(=O)N1`, -26.61%.
Next, `CC(C)N1CCCC(Cc2nccnc2Cl)C1` (stereo not drawn): -47.18%; `COCCNC(=O)c1cnc(N(C)C)nc1C`: 12.85%.
With `CCN1C[C@H]2CCN(C(=O)NC)CC[C@H]2S1(=O)=O` the figure was -11.73%; with `CCc1ccc(-c2cc(C(F)(F)F)nc(N3CCC(N)CC3)n2)cc1`, 16.36%.
In the case of `Cn1cc(N2CC3(CCN(Cc4cccnc4)CC3)OCC2=O)cn1`, the INHIBITION is 54.44%.
Next, `COCCn1c2c(ccc1=O)CC(NC(=O)c1cscn1)CC2` (stereo not drawn): -25.4%; `c1ccc(-c2noc(CN3CCOC(Cn4cccn4)C3)n2)nc1` (stereo not drawn): 23.71%.
`Cc1ccc(CNC2CCCN(Cc3noc(C4CC4)n3)C2)s1` (stereo not drawn): the INHIBITION is 54.29%.
For the molecule `CC(NCCNS(=O)(=O)c1cccc(Cl)c1)C1CCOCC1` (stereo not drawn), the INHIBITION worked out at 53.16%.
`CN(C)C(=O)c1cccnc1SCc1ccccc1Cl`: the INHIBITION came to 17.31%.
Consider `O=C(Nc1cccc(C2SCCS2)c1)C1CCCN1c1nccs1` (stereo not drawn), for which the INHIBITION was -7.88%.
With `O=C(C1COCCO1)N1CCN(Cc2ccc3c(c2)CCO3)CC1` (stereo not drawn) the figure was 83.96%.
With `Cc1cc(C)c2ncn(CCOCCO)c(=O)c2c1` the figure was 24.55%; with `NC(=O)c1ccc(CN2CCCC(N3CCCC3)C2)cc1` (stereo not drawn), 58.65%.
Next, `Fc1ccccc1C1(CNC2CCOC3(CCOCC3)C2)CCCC1` (stereo not drawn): -27.61%; `CCCc1cc(NC2CCc3ncnn3C2)n2ncnc2n1` (stereo not drawn): 8.91%; `CN(C)CC1CN(c2ccc(C#N)cn2)CCO1` (stereo not drawn): 54.85%.
For `CCc1n[nH]c(C2CN(CC(=O)NCCc3ccsc3)CCO2)n1` (stereo not drawn), the INHIBITION was 12.46%.
Regarding `CC(O)c1cn(Cc2cccc(C(F)(F)F)c2)nn1` (stereo not drawn), the INHIBITION is on record as 19.08%.
With `O=C(c1cccnc1)N1CCC2(CCN(C(=O)c3ccco3)CC2)C1` the figure was 14.52%; with `CC(C)c1cccc(S(=O)(=O)NCCCN2CCC(O)CC2)c1`, -13.21%.
Regarding `Cc1cccc2c1ccn2CC(=O)NC[C@@H]1CCCN2CCCC[C@H]12`, the INHIBITION came to -7.52%.
Next, `CN1CCN(C(=O)Cc2cccc(F)c2)Cc2cccnc21`: 26.09%.
Next, `CCN1CCN(S(=O)(=O)c2cc(C)c(Cl)cc2Cl)CC1`: 26.09%; `COc1ccccc1CN1C[C@@H](F)[C@@H](OCc2nc3ncccc3[nH]2)C1`: 55.57%; `Cc1noc(C)c1CNCc1ccccc1N(C)C1CCN(C)CC1`: 50.46%.
With `Cn1cc(C(=O)NC[C@@H]2OC[C@H]3CN(Cc4ccco4)CC[C@H]32)cn1` the figure was -33.95%; with `Cn1cccc1CN1CCC2(CC1)CN(c1ccccc1)C(=O)CO2`, 40.64%.
Turning to `CC(C)n1[nH]c(=O)c2c1NC(=O)CSC2c1cccc(OCC(N)=O)c1` (stereo not drawn), the INHIBITION was found to be 9.29%.
For `Cc1noc(C)c1C(=O)N1CC[C@H]2C[C@@H](c3ccncn3)O[C@@H]2C1`, the INHIBITION was 1.42%.
Next, `Cc1cc(C)n(C2CN(CC(O)c3ccc(C(F)(F)F)cc3)C2)n1` (stereo not drawn): 56.02%.
With `Cc1cc(N(C)C)nc(N2CCn3c(nnc3C(C)C)C2)n1` the figure was -6.64%.
Next, `Cc1cccc(C(=O)NC2CCN(c3cnn(C)c3)C2=O)n1` (stereo not drawn): 1.22%.
With `CN(Cc1ccc(F)cc1)C(=O)Cn1nc(-c2ccc(F)cc2)oc1=O`, the INHIBITION is listed as -10.54%.
Next, `Cc1ccc(C)c(CC(=O)NC2CCC(N3C(=O)CCC3=O)CC2)c1` (stereo not drawn): -37.65%.
With `c1cnc(N2CCO[C@H]3CN(CC4CCC4)C[C@H]32)cn1` the figure was 15.88%.
Next, `CCn1cnnc1C1CCN(C(=O)c2cc(OC)ccc2OC)CC1`: -33.61%; `O=C(NC[C@]12COC[C@H]1CN(Cc1ccncc1)C2)c1ccco1`: -5.65%.
Consider `COc1ccc(CC(=O)N2CCC(c3nnc4n3CCC4)CC2)cc1F`, for which the INHIBITION is reported as -25.23%.
Turning to `O=C(CSc1ccccn1)N1CCN(CCO)[C@@H]2CS(=O)(=O)C[C@@H]21`, the INHIBITION was determined as 67.28%.
With `Cc1cn2nc(N3CCCC3C(=O)N3CCSCC3)sc2n1` (stereo not drawn) the figure was 55.36%; with `N#Cc1ccsc1N1CCC(Sc2ccncc2)C1=O` (stereo not drawn), 35.61%; with `COc1ncc(C2(O)CCN(Cc3ccc(F)c(F)c3)CC2)c(OC)n1`, 10.83%.
For `CN(C)C(=O)CN1CCC2(CCN(S(C)(=O)=O)CC2)C1=O`, the INHIBITION is 39.73%.
For the molecule `CCOCC(=O)N1C[C@H]2CN(CC3CC3)C(=O)[C@H]2C1`, the INHIBITION is listed as -3.65%.
With `O=C([C@@H]1COC[C@H]2CN(C3CCOCC3)C[C@H]21)N1CCCCO1` the figure was 59.77%; with `Cc1noc(C)c1-c1cc(CC2CCN(C(=O)c3cc[nH]n3)C2)ncn1` (stereo not drawn), -15.34%; with `Cc1ccccc1CS(=O)(=O)CC(=O)N(C)Cc1ccccc1`, 34.25%.
With `CC(C)C[C@H](NC(=O)Nc1ccc(F)c(Cl)c1)C(=O)O`, the INHIBITION was determined as -9.89%.
With `Cc1nnc(CNC(=O)[C@@H]2C[C@H](NC(=O)C(C)(C)C)CN2C)[nH]1` the figure was -4.77%; with `O=C(NC1CCC1)C1CCC2(CN(C(=O)c3ccco3)C2)O1` (stereo not drawn), -160.99%; with `CC[C@@H]1N(CC2CCC2)CCC[C@]12CCC(=O)N2Cc1ccncc1`, 12.28%.
Take `CC(=O)N1CCN(C(=O)C2CCN(c3cccnn3)C2)CC1` (stereo not drawn): the INHIBITION is -4.8%.
Next, `COC(=O)CCNC(=O)c1coc(COc2ccc(F)cc2)n1`: 56.16%.
As for `Cc1[nH]c2c(C)ccc(C)c2c1CC(=O)NCCCNc1cccnc1`, the INHIBITION is -10.38%.
Take `CC(C)c1nc(C2CCCN2Cc2ccno2)no1` (stereo not drawn): the INHIBITION is reported as -9.3%.
Next, `Cc1nc(C(=O)N2CCCCC2c2ccc(CN(C)C)cc2)c(C)o1` (stereo not drawn): 46.21%; `NC(=O)c1cc2c(nc1Oc1ccc(CN3CCCC3)cc1F)CCC2`: 12.21%; `CCC(CC)n1nc(C)cc1NC(=O)CC1CCOCC1`: -28.5%.
Next, `Cc1cc(C(=O)N2CCCC(Cn3cc(C4CC4)nn3)C2)nc(C)n1` (stereo not drawn): 15.27%; `CNc1cc(C2CCCN2C(=O)CCc2cnn(C)c2C)ccn1` (stereo not drawn): 73.23%.
With `CN(Cc1nnc(C2CC2)n1C)C1CCN(CCc2cnn(C)c2)C1` (stereo not drawn) the figure was 81.1%.

The record behind these values is ChEMBL document CHEMBL4513216, “Probing the Open Global Health Chemical Diversity Library for Multistage-Active Starting Points for Next-Generation Antimalarials” (ACS Infect Dis, 2020).
